Reference: PubChem BioAssay (NCI)
Compounds without any hit were thinned out: in the full panel of roughly 83,000, 20% have a hit.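 Negative percent growth values reflect cell death: -40 means 40% of the cells present at the start died, and -100 means all died.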 Unmarked numbers belong to inactive results. Calls of active or inactive are those of the source.

The compounds below were run on HS 578T breast (assay: NCI-60 one-dose screen, 48 h (100 = growth as untreated, 0 = no growth, -100 = all killed)). Conditions: 10 µM.
Method: Growth inhibition of the HS 578T human tumor cell line is measured as a screen for anti-cancer activity. Cells are grown in 96 well plates and exposed to the test compound for 48 hours. Compounds are tested at a single concentration, which is 10^-5 M for most compounds. The reported endpoint is percent growth (GI% or GIPRCNT), where numbers from 0 - 100% represent growth inhibition, and numbers from -100% - 0 represent cell death. For example, a value of 40 represents 60% growth inhibition. A value of 0 means no net growth occurred over the course of the experiment. A value of -40 indicates 40% of cells at the beginning of the experiment died by the end of the experiment. A value of -100 means all cells are dead at the end of the experiment.
NCI-60 Human Tumor Cell Lines Screen was performed using the standard one-dose NCI protocol, which is described in more detail at https://dtp.cancer.gov/discovery_development/nci-60/default.htm.
Compounds with GIPRCNT values below 10 were considered active. Activity score was based on GIPRCNT using the following formula: […]
Score is 0 for GIPRCNT values of 100 or above, 50 for GIPRCNT values of 0, and 100 for GIPRCNT values of -100.

Point of comparison: `COc1ccc(-c2cc(C(=O)N=Nc3c(O)[nH]c4ccccc34)c3ccccc3n2)cc1`, growth 31.1%. Against it:
- COc1ccc(NC(=O)CSc2nnc(-c3ccc4nc(-c5ccc(Cl)cc5)[nH]c4c3)o2)cc1 — higher, 35.2%
- CN1CCc2c(sc3ncnc(N/N=C/c4cn(-c5ccccc5)nc4-c4ccc(Br)cc4)c23)C1 — higher, 70.1%
- COc1ccc(C(=O)CSc2nnc(-c3c[nH]c4ccccc34)n2-c2ccccc2)cc1 — lower, 15.5%
- COc1cc(Cn2c(C(F)(F)F)cc3c(Cl)ncnc32)ccn1 — lower, 11.2%
- O=C(Cn1nc(-c2ccccc2)ccc1=O)NN1C(=O)c2ccccc2C1=O — higher, 73.4%
- O=C(CS(=O)(=O)c1oc(-c2ccc(Cl)cc2)nc1S(=O)(=O)c1ccc(Cl)cc1)N1CCOCC1 — higher, 76%
- C=C[C@@]12CN3CC[C@]1(O)[C@@](C(=O)OC)(CO2)c1[nH]c2ccccc2c1C3 — higher, 80.5%
- O=C(/C=C/Nc1ccccc1)c1ccc2c(c1)Nc1ccccc1S2 — higher, 63%
- Clc1cccc(N/N=C/c2c[nH]c3ccccc23)n1 — lower, 28.5%
- COc1ccc(-c2nc(S(=O)(=O)c3ccc(C)cc3)c(S(=O)(=O)CC(=O)N(C)Cc3ccccc3)o2)cc1 — higher, 67.2%
- C=C1CCC2C3(C)COC(c4c(F)cccc4F)OC3CCC2(C)C1C/C=C1/C(=O)OCC1O (stereo not given) — lower, 17.5%
- NS(=O)(=O)c1ccc(NC(=O)CSc2ccc(-c3ccccc3)nn2)c(Br)c1 — higher, 41.1%
- O=C(c1ccc([N+](=O)[O-])c([N+](=O)[O-])c1O)n1[nH]c(=O)c2ccccc2c1=O — higher, 77.4%
- COc1ccccc1[C@H]1C(C(=O)c2ccc(O)cc2)C2(N[C@@H]1c1ccccc1)C(=O)Nc1ccc(Br)cc12 (stereo not given in full) — higher, 36.3%
- CCCSc1nc(NC2CC2)c(C#N)c(-c2ccc(OC)cc2)n1 — higher, 105%
- O=C(c1ccccc1)n1ccc(-c2cc3cc(Br)ccc3oc2=O)n1 — higher, 48.5%
- Nc1nnc(-c2c[nH]c3ccc(F)cc23)c(-c2c[nH]c3ncccc23)n1 — lower, 29.1%
- CC(C)c1ccc(C(=O)Nc2sc3c(c2C(N)=O)CCC(=O)C3=O)cc1 — higher, 93.7%
- CN1CCN(c2ccc(Nc3nc(NCCCNC(=O)c4ccc(Cl)cc4)c4sccc4n3)cc2)CC1 — higher, 78.8%
- COc1ccc(N2N=C(c3ccc4c(c3)OCCO4)CC2c2cccc(NC(=O)CCCNS(=O)(=O)c3ccc(F)cc3)c2)cc1 (stereo not given) — higher, 78.7%
- Cc1ccc2nc(-c3ccc(-c4nnc(SCC(=O)Nc5ccc(Cl)cc5)o4)cc3)[nH]c2c1 — higher, 40.5%
- Nc1nnc(-c2c[nH]c3ncccc23)c(-c2c[nH]c3ccc(Br)cc23)n1 — higher, 33.7%
- COc1cc(/C=C/C(=O)c2ccc(S(=O)(=O)NCCNc3nc(Nc4ccc(F)cc4)nc(N(C)C)n3)cc2)cc(OC)c1OC — higher, 67.3%
- O=C(CSc1nnc(-c2c[nH]c3ccccc23)n1-c1ccccc1)c1ccc(Br)cc1 — higher, 52.3%
- CC(=O)Nc1nc(-c2ccc(N3CCN(C)CC3)c(NS(=O)(=O)c3ccc(C(F)(F)F)cc3)c2)cs1 — higher, 38.6%
- O=C(CNc1nc(-c2ccccc2)cs1)Nc1ccc(Br)cc1 — lower, 16.6%
- CN(C)c1ccc(/C=C/C(=O)c2ccc(NC(=O)CN3C(=O)NC(C)(c4ccccc4)C3=O)cc2)cc1 (stereo not given) — higher, 78%

`O=C(c1ccc(Cl)cc1)C1[C@H](c2ccc(Br)cc2)[C@@H](c2ccccc2)NC12C(=O)Nc1ccc(Cl)cc12` (stereo not given in full) was tested, and the growth was -14% (active).
`Cc1noc2c(Cc3ccccc3)nn(CC(=O)N/N=C/c3ccc(Cl)cc3)c(=O)c12` was tested, and the growth was 4.07% (active).
For `Brc1ccc(/C=C/c2n(Cc3ccc4ccccc4c3)c3ccccc3[n+]2Cc2ccc3ccccc3c2)cc1`, the growth was -43.6% (active).
For `O=C(Nc1ccc(OCc2ccccc2)cc1)Nc1ccc(Cl)c(C(F)(F)F)c1`, the growth was -0.0644% (active).
For `O=C1Nc2ccc(Cl)cc2/C1=C/c1cccc(OCc2ccccn2)c1`, the growth was -1.17% (active).
For `N#Cc1c(NC(=O)c2ccc(C(F)(F)F)cc2)sc2c1CCC(=O)C2`, the growth was -27.1% (active).
For `O=c1[nH]c2ccccc2cc1CSc1ccc(Nc2nccc(-c3ccc(Cl)cc3)n2)cc1`, the growth was -22.1% (active).
For `N#Cc1c(NC(=O)c2ccc(C(F)(F)F)cc2C(F)(F)F)sc2c1CCC(=O)C2`, the growth was -5.88% (active).
`COc1cccc(/C=N/NC(=O)c2ccc3nc(-c4ccc(Cl)cc4)[nH]c3c2)c1O` was tested, and the growth was -54.7% (active).
In the case of `O=C1NC(=NC23CC4CC(CC(C4)C2)C3)N/C1=C\c1ccc2ncccc2n1`, the growth is reported as -24.3% (active).
In the case of `Cn1cc(-c2cc(N)n3nc(-c4c[nH]c5ccc(Br)cc45)cc3n2)c2cc(Br)cnc21`, the growth is reported as -29% (active).
With `CCOc1ccc2ncc(C#Cc3cncc(C(=O)Nc4ccc(CN5CCN(C)CC5)c(C(F)(F)F)c4)c3)n2n1` the growth was -28.2% (active).
